# Test results: PubChem BioAssay (NCI)
# The panel holds about 83,000 compounds, 20% with a hit somewhere; the sample as a whole holds those more often.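 In brief: 96-well plates, 48 h treatment, single concentration, percent growth endpoint.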 A number with no mark means an inactive call. Calls of active or inactive are those of the source. Rule for the calls: active = growth percent below 10; inactive = the rest.
# Tested on: UO-31 renal
# Assay: NCI-60 one-dose screen, 48 h (100 = growth as untreated, 0 = no growth, -100 = all killed)
# Conditions: 10 µM unless noted
row,Structure (SMILES),growth
1,Cc1cc(S(=O)(=O)/N=C(\N)n2nc(C)c(C)c2C)c(SCc2ccccc2)cc1Cl,23.8%
2,Oc1ccc(Cl)cc1/C=N\NC(=S)N/N=C/c1cc(Cl)ccc1O,16.1%
3,O=C(/C=C/c1cccs1)Nc1ncc(Cc2ccccc2F)s1,36.2%
4,COC(=O)CC[C@H](C)[C@H]1CC[C@H]2[C@@H]3CC[C@@H]4CC5(CC[C@]4(C)[C@H]3CC(=O)[C@]12C)Nc1ccccc1NC5=NC(C)(C)C (some centres not stated),88.7%
5,CC1CCc2c(C(=O)Nc3ncc(Cc4cccc([N+](=O)[O-])c4)s3)csc2C1 (configuration not stated),32.4%
6,O=C1/C=C/[C@@H](O)[C@@H]2C[C@@H](O)C[C@H]2/C=C/CCC[C@H](CCc2ccccc2)O1,14.7%
7,O=C(Nc1ccccc1O)c1ccc(CNC(=O)c2sccc2Nc2ccnc(C(F)(F)F)c2)cc1,27.2%
8,COc1ccc(C(=O)/C=C/c2c(C(F)(F)F)nc3ccccn23)cc1OC,25.9%
9,CCC(=C(c1ccc(OCCN2CCCCC2)cc1)c1ccc(OCCN2CCCCC2)cc1)c1ccc(Cl)cc1,-94.5% (active)
10,O=C1Nc2ccc(C(=O)O)cc2/C1=N/c1nnc(Sc2ccccc2)s1,84.3%
11,CCN1CCN(C(=O)[C@]23CCC(C)(C)C[C@@H]2C2=CC[C@@H]4[C@@]5(C)CCC(=O)C(C)(C)[C@@H]5CC[C@@]4(C)[C@]2(C)CC3)CC1,34.1%
12,Nc1ncnc2c1C(c1ccccc1)c1ccc3ccccc3c1O2 (configuration not stated),56.5%
13,Cn1cc(-c2ccc3nc(-c4ccc(CC(=O)ONc5cc(C(C)(C)C)on5)cc4)cnc3c2)cn1,20.9%
14,Cc1ccc2c(c1)=C/C(=C\c1cc(-c3ccccc3)oc1O)C(=O)N=2,100%
15,COc1ccc(-c2nc3c(ncc4ccc(=O)[nH]c43)s2)cc1,72.1%
16,CC1CN(S(=O)(=O)c2oc(-c3ccc(Cl)cc3)nc2C#N)CC(C)O1 (configuration not stated),90.4%
17,C#CCOC(=O)/C=C/c1cn(-c2ccccc2)nc1-c1ccc(OC)cc1,54%
18,O=C(Nc1cccc(Cl)c1)Nc1cccc(Cn2c(=O)[nH]c3ccc(Oc4ncccn4)cc3c2=O)c1,61.8%
19,COc1ccc(/C=C/C(=O)c2cc3c(N)c(C(=O)Nc4cccc5ccccc45)sc3nc2C)cc1,62.7%
20,CCCNc1nc2ccccc2c2c1S(=O)(=O)c1ccc(Cl)cc1C2=O,10.9%
21,NC(=O)CSc1oc(-c2ccccc2)nc1S(=O)(=O)c1ccc(Br)cc1,59.7%
22,N#CSc1c[nH]c2cccc(/C=C/C(=O)/C=C(/C=C/c3cccc4[nH]cc(SC#N)c34)OB(F)F)c12,-76% (active)
23,C=C1C(=O)O[C@H]2[C@H]1CC/C(COC(=O)NCc1ccc(Cn3c(=O)sn(CCCCC)c3=O)cc1)=C\CC[C@@]1(C)O[C@@H]21,6.58% (active)
24,N#CC(C#N)N=Nc1ccc(Br)cc1,2.16% (active)
25,COc1ccc(-c2noc(C(=O)O)c2-c2cc(OC)c(OC)c(OC)c2)cc1,38.8%
26,COc1c(B(O)O)cccc1-c1cc(C)c2c(ccc3[nH]ncc32)n1,21.6%
27,COc1ccc2cc1Oc1ccc(cc1)C[C@H]1c3c(cc4c(c3Oc3cc5c(cc3OC)CCN(C)[C@@H]5C2)OCO4)CCN1C,60.6%

# Tested on: TK-10 renal
# Assay: as above
# Conditions: 10 µM unless noted
row,Structure (SMILES),growth
1,NC(=O)C(=O)c1ccccc1NC=O,107%
2,N#Cc1c(-c2ccccc2)[nH]c2ncc(-c3ccccc3)n2c1=O,120%
3,O=S(=O)(Nc1cc(Cl)ccc1Cl)c1ccc(-c2cnc(C3CC3)o2)cc1,60%
4,COc1cc(C2CC(c3ccc(Nc4nc(Nc5ccc(Cl)cc5)nc(Nc5ccc(Cl)cc5)n4)cc3)=NN2C(C)=O)cc(OC)c1OC (configuration not stated),118%
5,N#Cc1c(-c2ccc(Cl)cc2)c(C#N)c2c(C#N)c(N)nn2c1N,83.8%
6,CC(=O)N1N=C(c2ccc(Nc3nc(Nc4ccccc4)nc(Nc4ccccc4)n3)cc2)CC1c1cccc([N+](=O)[O-])c1 (configuration not stated),127%
7,N#CC1=C(c2ccccc2)Nc2c(c(-c3ccc(Cl)cc3)nn2-c2ccccc2)C12C(=O)Nc1ccc(Cl)cc12 (configuration not stated),73.7%
8,O=C(Nc1nc2ccc(C(=O)N3CCN(/C=C/c4ccccc4)CC3)cc2s1)c1ccc(NCCc2ccccc2)c([N+](=O)[O-])c1,87.7%
9,Cc1ccc(/C=C2\COc3ccc(O)cc3C2=O)cc1,102%
10,CCNCCNc1cc(C2CCCCC2)c(C#N)c2nc3ccccc3n12,27.2%
11,Nc1c(C(=O)Nc2ccncc2)sc2nc3c(cc12)C(O)CCC3 (configuration not stated),91%
12,C=CCN=c1sc2c(n1NC(=O)c1cc3ccc1CCc1ccc(cc1)CC3)C(=O)c1ccccc1C2=O,58.3%
13,Cc1nc2sc(C(=O)Nc3cccc(Br)c3)c(N)c2cc1C(O)c1ccccc1 (configuration not stated),58%
14,Cc1cc(S(=O)(=O)/N=C(\N)n2nc(C)c(C)c2C)c(SCc2ccccc2)cc1Cl,116%
15,Oc1ccc(Cl)cc1/C=N\NC(=S)N/N=C/c1cc(Cl)ccc1O,31%
16,O=C(/C=C/c1cccs1)Nc1ncc(Cc2ccccc2F)s1,49.6%
17,COC(=O)CC[C@H](C)[C@H]1CC[C@H]2[C@@H]3CC[C@@H]4CC5(CC[C@]4(C)[C@H]3CC(=O)[C@]12C)Nc1ccccc1NC5=NC(C)(C)C (some centres not stated),97.4%
18,CC1CCc2c(C(=O)Nc3ncc(Cc4cccc([N+](=O)[O-])c4)s3)csc2C1 (configuration not stated),46.7%
19,O=C1/C=C/[C@@H](O)[C@@H]2C[C@@H](O)C[C@H]2/C=C/CCC[C@H](CCc2ccccc2)O1,-26% (active)
20,O=C(Nc1ccccc1O)c1ccc(CNC(=O)c2sccc2Nc2ccnc(C(F)(F)F)c2)cc1,4.53% (active)

row,Structure (SMILES),growth
1,COc1ccc(C(=O)/C=C/c2c(C(F)(F)F)nc3ccccn23)cc1OC,29.9%
2,CCC(=C(c1ccc(OCCN2CCCCC2)cc1)c1ccc(OCCN2CCCCC2)cc1)c1ccc(Cl)cc1,-84.7% (active)
3,O=C1Nc2ccc(C(=O)O)cc2/C1=N/c1nnc(Sc2ccccc2)s1,106%
4,CCN1CCN(C(=O)[C@]23CCC(C)(C)C[C@@H]2C2=CC[C@@H]4[C@@]5(C)CCC(=O)C(C)(C)[C@@H]5CC[C@@]4(C)[C@]2(C)CC3)CC1,80.4%
5,Nc1ncnc2c1C(c1ccccc1)c1ccc3ccccc3c1O2 (configuration not stated),96%
6,Cn1cc(-c2ccc3nc(-c4ccc(CC(=O)ONc5cc(C(C)(C)C)on5)cc4)cnc3c2)cn1,21.3%
7,Cc1ccc2c(c1)=C/C(=C\c1cc(-c3ccccc3)oc1O)C(=O)N=2,97.6%
8,COc1ccc(-c2nc3c(ncc4ccc(=O)[nH]c43)s2)cc1,73.8%
9,CC1CN(S(=O)(=O)c2oc(-c3ccc(Cl)cc3)nc2C#N)CC(C)O1 (configuration not stated),-54% (active)
10,C#CCOC(=O)/C=C/c1cn(-c2ccccc2)nc1-c1ccc(OC)cc1,91.6%
11,O=C(Nc1cccc(Cl)c1)Nc1cccc(Cn2c(=O)[nH]c3ccc(Oc4ncccn4)cc3c2=O)c1,68.9%
12,COc1ccc(/C=C/C(=O)c2cc3c(N)c(C(=O)Nc4cccc5ccccc45)sc3nc2C)cc1,94.2%
13,CCCNc1nc2ccccc2c2c1S(=O)(=O)c1ccc(Cl)cc1C2=O,17.3%
14,NC(=O)CSc1oc(-c2ccccc2)nc1S(=O)(=O)c1ccc(Br)cc1,82.1%
15,N#CSc1c[nH]c2cccc(/C=C/C(=O)/C=C(/C=C/c3cccc4[nH]cc(SC#N)c34)OB(F)F)c12,-51.7% (active)
16,C=C1C(=O)O[C@H]2[C@H]1CC/C(COC(=O)NCc1ccc(Cn3c(=O)sn(CCCCC)c3=O)cc1)=C\CC[C@@]1(C)O[C@@H]21,2.53% (active)
17,N#CC(C#N)N=Nc1ccc(Br)cc1,36.5%
18,COc1ccc(-c2noc(C(=O)O)c2-c2cc(OC)c(OC)c(OC)c2)cc1,46.4%
19,COc1c(B(O)O)cccc1-c1cc(C)c2c(ccc3[nH]ncc32)n1,29.2%
20,COc1ccc2cc1Oc1ccc(cc1)C[C@H]1c3c(cc4c(c3Oc3cc5c(cc3OC)CCN(C)[C@@H]5C2)OCO4)CCN1C,44.8%
